Potency data for five molecules are collected here from PubChem BioAssay AID493166 (National Center for Advancing Translational Sciences (NCATS), 2011).

The source made the active and inactive calls. Calls follow the shape of the dose curve; as a rule, active = well fitted curve in the direction sought with a large enough effect; inactive = no such curve, though single readings can be large or run the other way.

A short description of this assay: Retest of LOPAC molecules that induce DNA re-replication in MCF 10A normal breast cells. To be noted: MCF 10A DNA re-replication, Hoechst nuclear intensity, 48 h; series mostly up to 45.1 µM. The text has this: NIH Molecular Libraries Probe Production Network [MLPCN] NIH Chemical Genomics Center [NCGC] MLPCN Grant: Fast Track K99 CA136555 Assay Provider: Melvin DePamphilis, NICHD, NIH Assay Overview Eukaryotic cells normally restrict genome duplication to once per cell division. When this process is aberrant, DNA re-replication occurs when cells reinitiate DNA replication before the first round of replication is complete. DNA re-replication induces the DNA damage response, arrests cell proliferation, and triggers apoptosis. The cell cycle components cyclin A, Cdt-1, Cdc6 and geminin are critical regulators of this process and their misregulation results in DNA re-replication in normal and cancer cells. To identify compounds that induce re-replication in normal cells, an image-based assay was used to measure DNA content of nuclei, as detected by the fluorescent DNA binding dye, Hoechst. Cell nuclei were imaged by a fluorescence scanning plate imager and compounds that induce DNA re-replication were identified by the increase of nuclei with elevated fluorescence intensity.
Assay Protocol Summary For screening, 250 cells in 5 uL/well were dispensed into black clear 1536-well plates (Aurora) using a solenoid-based dispenser. Following transfer of 23 nL compound or DMSO vehicle by a pin tool, the plates were incubated 48 hr at 37 C and 5% CO2. After addition of 1 uL/well Hoescht stain, the plates were incubated 40 min at 37 C, 5% CO2 and total intensity of fluorescent objects (nuclei) were enumerated by an Acumen Explorer Ex3 (TTP LabTech) fluorescence scanning plate imager (405 nm excitation, 500-530 nm emission). Keywords: NIH Roadmap, MLPCN, MLI, MLSMR, qHTS, NCGC, DNA replication, cancer
With `C[C@@H](Oc1ccc(Oc2cnc3ccc(Cl)cc3n2)cc1)C(=O)O`, the Potency entry is “inactive”.
On to `CCCCCCN(CCCCCC)C(=O)Cc1c(-c2ccc(F)cc2)[nH]c2ccccc12`, for which the Potency entry is “inactive”.
To `COc1cc2c(cc1O)CC[C@@H]1[C@@H]2CC[C@]2(C)[C@@H](O)CC[C@@H]12` belongs 4.76 µM (active).
In the case of `O=c1cc(-c2ccccc2)[nH]c2nc(Cl)ccc12`, the Potency was 5.34 µM (active).
For `CC(=O)O[C@H]1C(=O)[C@@]2(C)C([C@H](OC(=O)c3ccccc3)[C@]3(O)C[C@H](OC(=O)[C@H](O)[C@@H](NC(=O)c4ccccc4)c4ccccc4)C(C)=C1C3(C)C)[C@]1(OC(C)=O)CO[C@@H]1C[C@@H]2O` (stereo not given in full), the Potency was 0.0534 µM (active).
